Experimental data from PubChem BioAssay AID2534 (National Center for Advancing Translational Sciences (NCATS), 2010).
Records with an inconclusive call do not appear. The source made the active and inactive calls. The call rests on the fitted dose curve; in most records, active means well fitted curve in the direction sought with a large enough effect; inconclusive means small, poorly fitted or top-dose-only effect, or effect the other way, or another doubt; inactive means no such curve, though single readings can be large or run the other way.

Target: Pyruvate kinase PKLR (Homo sapiens) (UniProt P30613)
Sequence (P30613 whole entry, looked up): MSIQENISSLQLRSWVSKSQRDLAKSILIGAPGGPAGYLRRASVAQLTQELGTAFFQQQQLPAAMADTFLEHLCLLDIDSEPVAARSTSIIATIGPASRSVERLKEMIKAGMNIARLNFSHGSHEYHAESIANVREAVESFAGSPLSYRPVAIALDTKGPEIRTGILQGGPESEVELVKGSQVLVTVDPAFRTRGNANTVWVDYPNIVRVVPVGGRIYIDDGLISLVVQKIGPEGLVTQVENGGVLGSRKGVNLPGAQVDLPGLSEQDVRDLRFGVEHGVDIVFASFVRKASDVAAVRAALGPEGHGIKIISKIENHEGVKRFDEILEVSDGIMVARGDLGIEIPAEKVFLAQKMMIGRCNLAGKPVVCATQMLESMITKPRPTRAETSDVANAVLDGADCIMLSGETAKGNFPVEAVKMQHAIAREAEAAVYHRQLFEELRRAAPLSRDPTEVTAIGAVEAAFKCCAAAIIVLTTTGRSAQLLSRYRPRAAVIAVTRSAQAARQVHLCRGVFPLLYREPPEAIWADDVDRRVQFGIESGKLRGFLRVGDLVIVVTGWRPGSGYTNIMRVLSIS
Experiment: Secondary Concentration-Response Assay for Activators of Human Reticulocyte Pyruvate Kinase: for Probe SAR
Conditions: purified hPK-R, ATP production, Kinase-Glo luminescence; series mostly up to 57.5 µM; activity change, negative = inhibition: at the top concentration
Description: NIH Chemical Genomics Center [NCGC]
Wael M. Rabeh, Lyudmila Nedyalkova and Hee-Wan Park [Structural Genomics Consortium, 100 College St. Toronto, Ontario, Canada]
Human pyruvate kinase reticulocyte (hPK-R) enzyme was supplied as a highly purified (>95% pure) preparation from Structural Genomics Consortium in Toronto (Ontario, Canada) and assayed for its ability to generate ATP from ADP using phosphoenolpyruvate (PEP) as a substrate. ATP generation was detected in a coupled reaction by luciferase-mediated luminescence, an ATP-dependent process. Pyruvate kinase substrates, PEP and ADP, were present in the assay at Km and approximately 10-fold below Km respectively. The enzyme was assayed at an intermediate level of activity to screen for both inhibitors and activators.
NCGC Assay Protocol Summary for R-isoform
Three uL of substrate mix (at r.t.) in assay buffer (50 mM Imidazole pH7.2, 50 mM KCl, 7 mM MgCl2, 0.01% Tween 20, 0.05% BSA) was dispensed into white solid bottom 1,536 well microtiter plates so that the final concentrations of substrates in the assay were 0.1 mM ADP and 0.5 mM PEP. 23 nL of compound were delivered by a pin tool and 1 uL of enzyme mix (final concentration of 0.1 nM) in assay buffer (4 degree Celsius) was added. Plates were incubated at room temperature for 1 hour. Two uL of detection mix (Kinase-Glo, Promega; at 4 degree Celsius protected from light) was added and luminescence read by a ViewLux (Perkin Elmer) at 1 second exposure/plate. Data were normalized to the uninhibited (row 31). Additionally, a no enzyme and 5-fold enzyme control was dispensed in row 32, split equally between the two conditions.

Activity change, negative = inhibition, inactive:
O=C1c2ccccc2C(=O)N1c1cnc2ccccc2c1 10.5%
O=C1c2ccccc2C(=O)N1c1cncc2ccccc12 9.51%
O=C1CCc2cc(S(=O)(=O)Nc3ccc4c(c3)OCCO4)ccc2N1 12.4%
Cc1ccc(NS(=O)(=O)c2ccc3c(c2)n(C)c(=O)n3C)cc1C 12.9%
O=C1c2ccccc2C(=O)N1c1cccc2cnccc12 4.76%
O=C1c2ccccc2C(=O)N1c1cccc(Cl)c1 3.13%
Cc1ccc(C)c(SC2=N[S+](=O)([O-])c3cc(C(=O)Nc4ccc5ncccc5c4)ccc32)c1 -22.6%
O=C1CCc2cc(S(=O)(=O)Nc3cccnc3)ccc2N1 1.36%
CN(C)c1cccc(S(=O)(=O)N2CCCN(S(=O)(=O)c3ccc4c(c3)OCCO4)CC2)c1 18.2%
Cc1ccc(C)c(OC2=NS(=O)(=O)c3ccccc32)c1 -0.194%
